From PubChem BioAssay (EPA / NIEHS) come the findings set out here.

Read-out in experiment [1]: Urokinase-type plasminogen activator receptor (uPAR), PLAUR (gene 5329)
Kind of experiment: BSK_4H_uPAR: BioMAP Diversity Plus: 4H Assay for Urokinase-type plasminogen activator receptor (uPAR) Biomarker Activity (AID 2283030). The settings on record: primary human endothelial cells (HUVEC); actives raise or lower the signal. In a few lines:
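Primary human umbilical vein endothelial cells were exposed to chemical for 24 h before cell-surface uPAR was quantified by ELISA. Activity was fitted bidirectionally against the DMSO negative control baseline.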

Read-out in experiment [2]: Vascular endothelial growth factor receptor 2 (Homo sapiens) (UniProt P35968)
Kind of experiment: BSK_4H_VEGFRII: BioMAP Diversity Plus: 4H Assay for Vascular endothelial growth factor receptor 2 (VEGFR2) Biomarker Activity (AID 2283031).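 On AC50: cell-surface VEGFR2 protein level quantified by ELISA.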 The following applies: primary human endothelial cells (HUVEC); actives raise or lower the signal. The method in brief: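 Primary human umbilical vein endothelial cells in the BioMAP 4H system were dosed with test chemical, and 24 h later VEGFRII was measured by ELISA. Activity was fitted bidirectionally against DMSO as negative control and baseline.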

Read-out in experiment [3]: Human Leukocyte Antigen - DR isotype (HLADR), HLA-DRA (gene 3122)
Kind of experiment: BSK_BE3C_HLADR: BioMAP Diversity Plus: BE3C Assay for Human Leukocyte Antigen - DR isotype (HLADR) Biomarker Activity (AID 2283032). The following applies: primary human bronchial epithelial cells; actives raise or lower the signal. The method in brief:
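Human primary bronchial epithelial cells in the BE3C system were exposed to chemicals for 24 h, after which HLA-DR levels were quantified by ELISA. Activity was fitted bidirectionally, gain or loss of signal, against DMSO as negative control and baseline.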

Read-out in experiment [4]: Vascular cell adhesion molecule 1 (VCAM1), VCAM1 (gene 7412)
Kind of experiment: BSK_4H_VCAM1: BioMAP Diversity Plus: 4H Assay for Vascular cell adhesion molecule 1 (VCAM1) Biomarker Activity (AID 2283033).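 On outcome: cell-surface VCAM-1 protein measured by ELISA.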 The settings on record: primary human endothelial cells (HUVEC); actives raise or lower the signal. In a few lines: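 Primary human umbilical vein endothelial cells were exposed to chemicals for 24 h, after which VCAM-1 was quantified by ELISA. Responses were fitted bidirectionally against DMSO as negative control and activity baseline.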

Read-out in experiment [5]: Interferon-gamma inducible Protein 10 (IP10), CXCL10 (gene 3627)
Kind of experiment: BSK_BE3C_IP10: BioMAP Diversity Plus: BE3C Assay for Interferon-gamma inducible Protein 10 (IP10) Biomarker Activity (AID 2283034). The following applies: primary human bronchial epithelial cells; actives raise or lower the signal. In a few lines:
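Human primary bronchial epithelial cells were exposed to chemicals for 24 hours, after which IP-10 levels were measured by ELISA. Data were fitted bidirectionally against DMSO, which served as the negative control and activity baseline.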

Read-out in experiment [6]: Monokine induced gamma interferon (MIG), CXCL9 (gene 4283)
Kind of experiment: BSK_BE3C_MIG: BioMAP Diversity Plus: BE3C Assay for Monokine induced gamma interferon (MIG) Biomarker Activity (AID 2283035).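 On outcome: MIG protein measured by ELISA in BE3C cultures after 24 h of dosing.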 The settings on record: primary human bronchial epithelial cells; actives raise or lower the signal. The method in brief:
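Primary human bronchial epithelial cells treated for 24 h; MIG levels measured by ELISA, fitted bidirectionally versus DMSO. Parallel SRB total-protein staining assessed cytotoxicity.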

Read-out in experiment [7]: Transforming growth factor beta 1 (TGFb1), TGFB1 (gene 7040)
Kind of experiment: BSK_BE3C_TGFb1: BioMAP Diversity Plus: BE3C Assay for Transforming growth factor beta 1 (TGFb1) Biomarker Activity (AID 2283036). The following applies: primary human bronchial epithelial cells; actives raise or lower the signal. In a few lines:
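Human primary bronchial epithelial cells (BE3C system) were dosed with chemical and TGF-b1 levels measured by ELISA at 24 h. Activity was fitted bidirectionally relative to DMSO negative control as baseline.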

Read-out in experiment [8]: Plasminogen activator inhibitor-1 (PAI1), SERPINE1 (gene 5054)
Kind of experiment: BSK_BE3C_PAI1: BioMAP Diversity Plus: BE3C Assay for Plasminogen activator inhibitor-1 (PAI1) Biomarker Activity (AID 2283037). The following applies: primary human bronchial epithelial cells; actives raise or lower the signal. The method in brief:
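Human primary bronchial epithelial cells were exposed to chemical for 24 h, then PAI-1 was quantified by ELISA. Activity was fitted bidirectionally relative to the DMSO negative control baseline.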

Read-out in experiment [9]: urokinase plasminogen activator (uPA), PLAU (gene 5328)
Kind of experiment: BSK_BE3C_uPA: BioMAP Diversity Plus: BE3C Assay for urokinase plasminogen activator (uPA) Biomarker Activity (AID 2283038).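 On outcome: uPA protein level quantified by ELISA in cell cultures; uPA read one day after compound addition.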 The following applies: primary human bronchial epithelial cells; actives raise or lower the signal. The method in brief: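 Human primary bronchial epithelial cells were exposed to chemical for 24 h, then uPA levels were measured by ELISA. Responses were fitted bidirectionally against DMSO as negative control and baseline. Parallel SRB staining of total protein gauged overt cytotoxicity.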

Read-out in experiment [10]: Urokinase-type plasminogen activator receptor (uPAR), PLAUR (gene 5329)
Kind of experiment: BSK_BE3C_uPAR: BioMAP Diversity Plus: BE3C Assay for Urokinase-type plasminogen activator receptor (uPAR) Biomarker Activity (AID 2283039).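 On outcome: cells exposed to compound for one day before measurement.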 The following applies: primary human bronchial epithelial cells; actives raise or lower the signal. In a few lines: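 Primary human bronchial epithelial cells were dosed with chemical and harvested 24 h later; uPAR was quantified by ELISA. Activity was fitted bidirectionally against DMSO as negative control and baseline.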

As a reminder, the AC50 is the concentration at which the activity in the assay is half-maximal.

Some compounds were tested as several samples or in several runs, with calls that do not always agree. Activity calls are given as the source filed them. How the source made its calls: active means hit-call score of the fitted dose curve at least 0.9, where 1 is the maximum; inactive means score below 0.9.

Regarding `CCc1c(Br)c(Br)c(Br)c(Br)c1Br`, the outcome in experiment [1], in experiment [2], in experiment [3], in experiment [4], in experiment [5] and in experiment [6] was inactive. In addition, the outcome in experiment [7], in [8], in experiment [9] and in experiment [10] was inactive.

For the molecule `CC(=O)Nc1ccc(N=Nc2cc(C)ccc2O)cc1`, the outcome in experiment [1], in experiment [2], in experiment [3], in experiment [4], in experiment [6] and in experiment [7] was inactive. Further, the outcome in experiment [8], in experiment [9] and in [10] was inactive. In experiment [5], the half-maximal activity concentration (AC50) was 29.7 µM (active).

Regarding `O=C(O)C(F)(F)C(F)(F)OC(F)(F)F`, the result in experiment [1], in experiment [2], in experiment [3], in [4], in experiment [5] and in experiment [6] was inactive. In addition, the outcome in experiment [8], in [9] and in [10] was inactive. Besides, the AC50 in experiment [2] was 2.45 µM (active).

In the case of `C#C[C@]1(O)CC[C@H]2[C@@H]3CCc4cc(OC)ccc4[C@H]3CC[C@@]21C`, the result in experiment [1], in [2], in [4], in experiment [5], in [6] and in experiment [7] was inactive. Further, the outcome in experiment [8], in [9] and in experiment [10] was inactive. For the same molecule, the AC50 in [3] is 6.9 µM (active).

With `O=C(O)C(F)(OC(F)(F)C(F)(OC(F)(F)C(F)(F)C(F)(F)F)C(F)(F)F)C(F)(F)F` (stereo unspecified), the outcome in [1], in experiment [2], in [3], in [4], in experiment [5] and in experiment [6] was inactive. Besides, the result in [8], in [9] and in experiment [10] was inactive.

As for `CCCCCCCCCCCCCCCC[N+](C)(C)Cc1ccccc1`, the AC50 in experiment [1] is 5.78 µM (active); in [2], 38.8 µM (active); in experiment [3] it was 2.19 µM (active); in [4], 1.78 µM (active); in experiment [5], 2.47 µM (active); in [6], 10 µM (active). Also, the half-maximal activity concentration (AC50) was 20 µM (active) in [7], 20 µM (active) in [8], 13.2 µM (active) in experiment [9] and 9.42 µM (active) in [10].

For the molecule `FC(F)(F)C(F)(F)C(F)(F)C(F)(F)CCI`, the result in experiment [1], in [2], in [3], in experiment [4], in [5] and in [6] was inactive. The result in experiment [8], in [9] and in experiment [10] was inactive.

Regarding `CCCCNc1ccccc1`, the outcome in experiment [1], in experiment [2], in [3], in experiment [4], in experiment [5] and in experiment [6] was inactive. The result in [7], in [8], in experiment [9] and in experiment [10] was inactive.

Regarding `O=C(O)C(F)(F)C(F)(F)C(F)(F)C(F)(F)C(F)(F)C(F)(F)C(F)(F)C(F)(F)C(F)(F)C(F)(F)C(F)(F)C(F)(F)C(F)(F)F`, the result in experiment [1], in experiment [2], in experiment [3], in [4], in experiment [5] and in [6] was inactive. For the same molecule, the outcome in experiment [8], in [9] and in experiment [10] was inactive. Further, in experiment [2], the AC50 was 0.932 µM (active).

On to `C=CC/C=C/C/C=C/C/C=C/C`, for which the outcome in experiment [1], in experiment [2], in experiment [3], in [4], in experiment [5] and in [6] was inactive. Moreover, the outcome in experiment [7], in experiment [8], in experiment [9] and in experiment [10] was inactive.

As for `Cc1ccc(S(=O)(=O)OCC(F)(F)C(F)(F)C(F)(F)C(F)(F)C(F)(F)C(F)F)cc1`, in experiment [1], the AC50 is 46 µM (active). In addition, the outcome in [1], in experiment [2], in [3], in experiment [4], in [5] and in experiment [6] was inactive. Besides, the outcome in experiment [8], in [9] and in experiment [10] was inactive.

Turning to `CO[Si](OC)(c1ccccc1)c1ccccc1`, the result in experiment [1], in experiment [2], in experiment [3], in [4], in experiment [6] and in [7] was inactive. Besides, the outcome in experiment [8], in experiment [9] and in experiment [10] was inactive. Besides, the AC50 in experiment [5] is 26.6 µM (active).

For `Oc1ccc(Nc2ccccc2)cc1`, the AC50 in experiment [1] was 3.14 µM (active); in experiment [4], 20 µM (active); in experiment [5] it was 3.97 µM (active); in [7] it was 5.46 µM (active); in experiment [8], 7.39 µM (active). Besides, the result in [2], in experiment [3], in experiment [6], in [9] and in experiment [10] was inactive.

Regarding `FC(F)(F)C(F)(F)C(F)(F)N(C(F)(F)C(F)(F)C(F)(F)F)C(F)(F)C(F)(F)C(F)(F)F`, the outcome in [1], in [2], in experiment [3], in [4], in [5] and in experiment [6] was inactive. Besides, the result in experiment [8], in experiment [9] and in experiment [10] was inactive.

In the case of `CCCCCCCOC(=O)c1ccccc1C(=O)OCCCCCCC`, in experiment [1], the concentration at half-maximal activity (AC50) is 4.08 µM (active). Besides, the outcome in [2], in experiment [3], in experiment [4], in experiment [5], in experiment [6] and in [7] was inactive. Also, the result in experiment [8], in [9] and in experiment [10] was inactive.

On to `NC(=O)C(F)(F)C(F)(F)C(F)(F)C(F)(F)F`, for which the outcome in experiment [1], in [2], in experiment [3], in experiment [4], in [5] and in [6] was inactive. The result in experiment [8], in experiment [9] and in experiment [10] was inactive. Moreover, the half-maximal activity concentration (AC50) in experiment [8] is 4.8 µM (active).

For the molecule `OCCCC(F)(F)C(F)(F)C(F)(F)F`, the result in [1], in experiment [2], in [3], in [4], in experiment [5] and in [6] was inactive. Also, the outcome in experiment [8], in [9] and in experiment [10] was inactive.
